Measurements reported in PubChem BioAssay AID1851 (National Center for Advancing Translational Sciences (NCATS), 2009).
Where “and” joins values, the source holds several entries; their conditions need not be identical. Equal entries are not always repeated. The whole screen tested about 16,000 compounds, of which about 2,600 (16%) were called active. Roughly 20% stayed inconclusive and do not appear here. The call rests on the fitted dose curve; in most records, active means well fitted curve in the direction sought with a large enough effect; inconclusive means small, poorly fitted or top-dose-only effect, or effect the other way; inactive means no such curve, though single readings can be large or run the other way. Many of the other results were omitted from the sample, so actives are more common in it than they were. More than one record can exist for a structure, and the calls need not agree.

Each molecule was assayed against Cytochrome P450 2D6 (Homo sapiens) (UniProt P10635) (assay: Cytochrome panel assay with activity outcomes). Details: recombinant CYP, pro-luciferin dealkylation, luminescence, p450-cyp2d6; series mostly up to 57.1 µM; activity, negative = inhibition: at the top concentration.
Cytochrome P450 2D6 (Homo sapiens), sequence (P10635 whole entry, looked up): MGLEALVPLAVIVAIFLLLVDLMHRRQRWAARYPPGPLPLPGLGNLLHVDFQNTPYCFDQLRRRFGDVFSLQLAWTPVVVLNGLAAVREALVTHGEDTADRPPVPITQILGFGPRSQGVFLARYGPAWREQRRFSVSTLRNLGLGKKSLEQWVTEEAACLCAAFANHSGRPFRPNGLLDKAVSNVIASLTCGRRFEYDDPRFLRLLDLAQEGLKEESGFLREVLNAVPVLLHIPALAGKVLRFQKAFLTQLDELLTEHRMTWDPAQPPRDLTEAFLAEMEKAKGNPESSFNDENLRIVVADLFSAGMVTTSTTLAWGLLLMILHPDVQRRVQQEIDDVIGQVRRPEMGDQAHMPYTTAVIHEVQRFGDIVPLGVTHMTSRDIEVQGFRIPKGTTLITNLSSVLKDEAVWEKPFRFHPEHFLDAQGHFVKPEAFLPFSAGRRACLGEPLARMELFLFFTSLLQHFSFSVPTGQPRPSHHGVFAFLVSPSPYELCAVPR
On the % scale 0 is the no-effect control and ±100 the full control effect.

Compound	AC50	activity, negative = inhibition
O=[N+]([O-])c1cc(O)c(O)c([N+](=O)[O-])c1	–	5.33% (inactive)
C[N+]1(C)CCO[C@](O)(c2ccc(-c3ccc([C@]4(O)C[N+](C)(C)CCO4)cc3)cc2)C1	inactive	–
c1cnc(N2CC[C@@]3(CCCNC3)C2)nc1	7.94 µM (active)	–
O=C(Oc1ccccc1)N1CCC2(CCCN(C(c3ccccc3)c3ccccc3)C2)CC1	–	-0.788% (inactive)
CC(C)CN1CC[C@@]2(CCCN(C(=O)Oc3ccccc3)C2)C1	6.31 µM (active)	–
COc1cc2c(cc1OC)[C@@H]1C(=O)c3ccc4c(c3O[C@@H]1CO2)C=CC(C)(C)O4	0.0631 µM (active)	–
c1cncc(CNCCN2CCNCC2)c1	–	-5.64% [at 11.4 µM] (inactive)
CC(C)CC(=O)C[C@H](O)C(Cl)(Cl)Cl	–	2.83% [at 11.4 µM] (inactive)
CCOC(=O)C1Cc2c([nH]c3ccccc23)CN1 (configuration not stated)	12.6 µM (active)	–
O=C1CCCN1CC#CCN1CCCC1	inactive and 7.94 µM (active)	–
C/C=C1\C[C@H](C)[C@@](O)(CO)C(=O)OCC2=CCN3CC[C@@H](OC1=O)[C@@H]23	–	8.82% [at 25.6 µM] (inactive)
CCN(CC)CCn1ncc2c(N)ncnc21	–	4.3% [at 11.4 µM] (inactive)
C[N+](C)(C)[C@H](Cc1c[nH]c(=S)[nH]1)C(=O)O	–	-8.35% [at 11.4 µM] (inactive)
O=C(Oc1ccccc1)N1CCC[C@@]2(CCN(C(c3ccccc3)c3ccccc3)C2)C1	5.01 µM (active)	–
NCCP(=O)(O)O	–	19.4% [at 11.4 µM] (inactive)
C[C@]1(O)CC[C@H]2[C@@H]3[C@@H](O)CC4=CC(=O)CC[C@@]4(C)[C@H]3CC[C@]21C	–	10.5% [at 11.4 µM] (inactive)
CC(C)(C)c1cc(C=C(C#N)C#N)cc(C(C)(C)C)c1O	inactive	–
NCCc1c[nH]c2ccc(OC(=O)C(=O)O)cc12	–	-17.3% [at 11.4 µM] (inactive)
COc1cc(C[C@H](C)N)c(OC)cc1I	25.1 µM (active)	–
Cn1c(O)c(C(c2ccccn2)c2c(O)n(C)c(=S)[nH]c2=O)c(=O)[nH]c1=S	–	12.2% (inactive)
CC1(C)CCC(C)(C)c2c1ccc(O)c2Cc1c(O)ccc2c1C(C)(C)CCC2(C)C	–	4.74% [at 11.4 µM] (inactive)
COc1cc2c3cc1Oc1c(O)c(OC)cc4c1[C@@H](Cc1ccc(cc1)Oc1cc(ccc1O)C[C@H]3N(C)CC2)N(C)CC4	–	0.972% [at 11.4 µM] (inactive)
CCN1C[C@@]2(COC)[C@H]3[C@@H](OC)[C@H]4C1[C@@]3([C@H](OC)C[C@@H]2O)[C@H]1C[C@@]2(O)[C@@H](OC(=O)c3ccccc3)[C@@H]1[C@@]4(OC(C)=O)[C@H](O)[C@@H]2OC	inactive	–
C[N+](C)(C)CC#CCN1CCCC1=O	inactive and 3.98 µM (active)	–
C[C@@H]1O[C@H](OC2[C@@H](O)[C@H](O)C(O)[C@H](O)[C@H]2O)[C@@H](N)C[C@@H]1N=C(N)C(=O)O (some centres not stated)	–	3.95% [at 11.4 µM] (inactive)
NCCSC(c1ccccc1)c1ccccc1	0.794 µM (active)	–

Compound	AC50	activity, negative = inhibition
O=C(O)C[O][Sb][O]CC(=O)O	–	2.9% [at 11.4 µM] (inactive)
Cc1ccc(C2CC(=O)C(C=NCCN3CCN(C(=O)Cc4ccccc4)CC3)=C(O)C2)cc1 (configuration not stated)	inactive	–
CCCCn1c(O)c(C(CC)=NCc2ccc(F)cc2)c(=O)[nH]c1=O	–	-4.9% (inactive)
COc1ccc2c(c1)[C@]13CCCC[C@@H]1[C@H](C2)N(C)CC3	2.51 µM (active)	–
S=C(Nc1ccc(Cl)cc1)NC1CC2CCCC(C1)N2C1CCCC1 (configuration not stated)	0.501 µM (active)	–
CC[C@@](O)(C(=O)O)c1cc2n(c(=O)c1CO)Cc1cc3ccccc3nc1-2	–	10.4% [at 11.4 µM] (inactive)
C[N+]1(C)C2CC[C@H]1CC(OC(=O)[C@@H](CO)c1ccccc1)C2 (some centres not stated)	–	12% [at 11.4 µM] (inactive)
CCCCCCCC/C=C\CCCCCCCC(N)=O	inactive	–
O=C(NC1CCCCC1)NC1CC2CCC(C1)N2Cc1nnnn1Cc1ccc2c(c1)OCO2 (configuration not stated)	6.31 µM (active)	–
CO[C@H]1[C@H](O)[C@H](O[C@@H]2[C@H](Oc3cccc4c(O)c5c(=O)oc6ccc(C)c7c(=O)oc(c34)c5c67)O[C@@H](C)[C@H](O)[C@H]2O)O[C@@H](C)[C@@H]1O	–	19.6% [at 11.4 µM] (inactive)
Cc1c(C(=O)c2ccc3ccccc3c2)c2cccc3c2n1[C@H](CN1CCOCC1)CO3	–	-4.76% (inactive)
C[C@@]12CC[C@H](O)C[C@@H]1CC[C@H]1[C@H]2CC[C@@]2(C)[C@@H](C3=CC(=O)OC3)CC[C@]12O	–	-0.173% [at 25.6 µM] (inactive)
O=C(Oc1ccc(S(=O)(=O)F)cc1F)c1ccccc1Cl	–	12.8% [at 11.4 µM] (inactive)
Cc1cc(OCC(=O)OC(C)C)c2c3c(c(=O)oc2c1)CCCC3	–	-19.9% (inactive)
COc1cc2c(c(OC)c1OC)-c1ccc(O)c(=O)cc1[C@H](N)CC2	–	3.59% [at 25.6 µM] (inactive)
Cc1cc(C(C)(C)C)cc(C)c1CC1=NCCN1	31.6 µM (active) and 3.98 µM (active)	–
C[C@@]12CC[C@H](O)C[C@@H]1CC[C@@H]1[C@@H]2CC[C@@]2(C)[C@@H](C3=CC(=O)OC3)[C@H](O)C[C@]12O	–	17.5% [at 11.4 µM] (inactive)
C[C@@H]1OC=C2[C@@H](O)[C@H]3O[C@H]3C(=O)[C@@]23[C@H]1[C@H]1C2=C([C@@H](O)[C@H]4O[C@@H]4C2=O)[C@@H]3O[C@@H]1C	–	1.81% [at 11.4 µM] (inactive)
c1ccc2c(c1)Sc1ccccc1N2C[C@H]1CN2CCC1CC2	0.398 µM (active)	–
CNCCc1ccc(O)c(O)c1	–	-2.02% (inactive)
CN1CCC2(CC1)CCN(C(=O)Oc1ccccc1)CC2	–	-0.504% (inactive)
COc1ccccc1CN1CCCC2(CCN(C(=O)Oc3ccccc3)CC2)C1	3.98 µM (active)	–
C[C@H]1CC[C@]2(OC1)O[C@@H]1C[C@@H]3[C@@H]4CC[C@H]5C[C@@H](O)CC[C@]5(C)[C@@H]4CC(=O)[C@@]3(C)[C@H]1[C@@H]2C	–	3.5% [at 25.6 µM] (inactive)
NP(N)(=O)NC(=O)c1ccc(F)cc1	–	0.0851% (inactive)
O=c1cc(-c2ccc(O)cc2)oc2cc(O)cc(O)c12	–	5.24% (inactive)
Cn1c(=O)c2[nH]cnc2n(C)c1=O	–	2.65% [at 25.6 µM] (inactive)
